Assay outcomes (PubChem)
Compounds with a hit are over-represented: about 4.8% of the library has one in this group of screens.
PfHsp90 yeast 2 – growth inhibition of yeast expressing Plasmodium Hsp90. 310,000 tested, 0.32% active. inhibition, % at 9.4 µM. S. cerevisiae expressing PfHsp90, BacTiter-Glo ATP, 48 h; yeast lacking PDR1 and PDR3 efflux regulators;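 active = every replicate shows inhibition above about 80%, whatever the replicate mean, limit read from the data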
NALP1 yeast inh – inhibitors of NALP1 inflammasome in yeast | S. cerevisiae NALP1/ASC/caspase-1 growth, X-gal OD620, 72 h | inhibition, % at 10 µM | 280,000 tested, 0.61% active; in the data active = inhibition mostly above about 24%, no sharp cut-off; inactive = mostly below about 32%
SKKanGAS inh – SKKanGAS growth inhibition. S. pyogenes SKKanGAS, kanamycin growth, BacTiter-Glo, 6 h. inhibition, % at 7.5 µM. 300,000 tested, 1.3% active. AID 1662;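 active = mean replicate score, as percent of positive control median, at least 50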;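 also: strain carries kanamycin resistance gene driven by streptokinase promoter and grows in 40 µg/ml kanamycin; loss of luminescence reflects streptokinase promoter inhibition or plain growth inhibition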
TIM10 inh – growth inhibitors of TIM10 yeast strain. AID 463195. 330,000 tested, 1.4% active. S. cerevisiae TIM10 strain growth, BacTiter-Glo luminescence, 24 h. inhibition, % at 10 µM;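 active = inhibition of 40% or more at the single tested concentration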;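 also: wild-type TIM10 isogenic control strain grown at permissive 25 °C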
tim10-1 inh – growth inhibitors of tim10-1 mutant yeast; S. cerevisiae tim10-1 ts strain growth, BacTiter-Glo, 24 h; inhibition, % at 20 µM; 330,000 tested, 2.2% active;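 active = inhibition of at least 40%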;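 also: mutant grown at 25 °C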
tim23-1 inh – inhibits growth of tim23-1 mutant yeast. 330,000 tested, 1.3% active. S. cerevisiae tim23-1 growth, BacTiter-Glo luminescence, 24 h. inhibition, % at 20 µM;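 active = growth inhibition of the mutant yeast at or above 50%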;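 also: temperature-sensitive mutant grown at 25 °C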
Hits are given with their value; . = inactive; / = no result given.

SMILES | PfHsp90 yeast 2 | NALP1 yeast inh | SKKanGAS inh | TIM10 inh | tim10-1 inh | tim23-1 inh
COc1ccc(N2CCN(c3ccc(Cl)nn3)CC2)cc1 | . | . | . | . | . | .
CC(C)c1ccc(-c2nc(N3CCCC3)nc3n[nH]c(N)c23)cc1 | . | . | 53.0 | . | . | .
CC(=NNC(=S)N1CCN(c2ccccn2)CC1)c1nccs1 | 142 | / | / | / | / | /
CCC(=O)N(CCC(Cc1ccccc1)c1ccc2c(c1)OCO2)Cc1ccccc1F (stereo not drawn) | . | . | 52.1 | . | . | .
COc1ccc(C(=O)c2sc(Nc3ccccc3)nc2N)cc1 | . | . | . | . | . | .
COCCCNC(=O)CS(=O)Cc1nc(-c2cccc(OC)c2)oc1C (stereo not drawn) | / | . | . | . | . | .
O=C(/C=C/c1ccco1)NC(=S)Nc1ccc(N2CCOCC2)c(Cl)c1 | . | . | 87 | . | . | .
Cc1ccc2c(c1)C(=O)CC(O)(C(F)(F)F)O2 (stereo not drawn) | . | . | . | . | . | .
CCCC(=O)NC(c1ccc(Cl)cc1Cl)c1ccc2cccnc2c1O (stereo not drawn) | . | . | 89 | . | . | .
COc1ccc(-c2cc(C(=O)NNC(=S)NC(=O)c3c(-c4ccccc4)noc3C)[nH]n2)cc1 | . | . | 93.0 | . | . | .
CCOC(=O)CC(=O)CSc1ccc2nnc(-c3cccc(F)c3)n2n1 | . | . | . | . | . | .
NC(=S)N=Nc1c(O)n(Cc2ccc(Br)cc2)c2ccccc12 | . | . | 61 | . | . | .
O=C(CSc1nc2ccccc2o1)Nc1ccc(N2CCOCC2)cc1 | / | 27.9 | . | . | . | .
Cc1onc(-c2ccccc2)c1C(=O)NNC(=S)NC(=O)c1ccc(Cl)cc1Cl | . | . | 80.0 | . | . | .
O=C(C[n+]1cc(Br)cc2ccccc21)c1ccc(Br)cc1 | . | . | . | . | . | .
O=C(O)CN1C(=O)/C(=C\c2cc([N+](=O)[O-])ccc2OCc2ccccc2Cl)SC1=S | . | . | 55.4 | . | . | .
O=c1cc(-c2ccco2)oc2c1ccc1ccccc12 | . | . | . | . | . | .
CCC(=O)Nc1ccc(NC(=O)C23CC4CC(CC(C4)C2)C3)cn1 | . | . | . | . | . | .
O=C(Nc1ccc(Br)cc1C(=O)O)c1ccc2c(c1)C(=O)N(Cc1ccccc1)C2=O | / | . | 76 | . | . | .
Oc1c(Cl)cc(Cl)c2cccnc12 | 107 | . | 87 | / | / | /
CN(C)c1ccc(C(=O)N/N=C/c2cc(Br)cc(Br)c2O)cc1 | / | / | . | . | . | .
O=C(O)c1ccc2c(c1)c1c3n2CCNC3CCC1 (stereo not drawn) | . | . | . | . | . | .
CCN(CC)c1ccc(C(NC(C)=O)NC(C)=O)cc1 | . | . | . | . | . | .
Cn1cc(C(=O)C(=O)N2CCOCC2)c2ccccc21 | . | . | . | . | . | .
CC(C)c1ccc2nc3sc(C(=O)N4CCc5ccccc5C4)c(N)c3cc2c1 | . | . | 54 | . | . | .
SMILES | PfHsp90 yeast 2 | NALP1 yeast inh | SKKanGAS inh | TIM10 inh | tim10-1 inh | tim23-1 inh
CCCCn1c(N)c(N(CC(C)C)C(=O)c2cc(-c3ccc(OC)cc3)nc3ccccc23)c(=O)[nH]c1=O | . | / | / | / | / | /
COCCn1c(SCC(=O)Nc2ccc(S(=O)(=O)N(C)C)cc2)nc2ccccc21 | . | 38 | . | . | . | .
CCN1C(=O)/C(=C2\SC(=S)N(NC(=O)c3ccccc3O)C2=O)c2ccccc21 | . | . | / | . | . | .
COCCN(C(=O)C1=COCCO1)c1c(N)n(Cc2ccccc2)c(=O)[nH]c1=O | . | . | . | . | . | .
CCCCCCCCCCCCCCCC[N+](C)(C)Cc1ccc(F)cc1 | 115 | / | / | / | / | /
O=C(Oc1ccc(-c2csnn2)cc1)C1CC1 | . | . | . | . | . | .
